The panel holds about 83,000 compounds, 20% with a hit somewhere; the sample as a whole holds those more often.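 Plates (96-well) were seeded with cells, treated with compound at one concentration, and incubated for 48 hours before percent growth was determined.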 Values without a mark were called inactive. Active and inactive are the calls of the source. How the source made its calls: active means growth percent below 10; inactive means the rest.

This passage reports growth results from PubChem BioAssay (NCI).

Holding throughout (assay): NCI-60 one-dose screen, 48 h (100 = growth as untreated, 0 = no growth, -100 = all killed)
What all share (conditions): 10 µM

The subject of experiment [1] is HCT-15 colon.
In experiment [2] the test system is HT29 colon.
The test system of experiment [3] is SNB-75 CNS.
The test system of experiment [4] is SNB-19 CNS.
Experiment [5] deals with U251 CNS.
Experiment [6] has as its system PC-3 prostate.
Experiment [7] concerns SK-MEL-5 melanoma.
The subject of experiment [8] is UACC-62 melanoma.
For experiment [9], the system named is LOX IMVI melanoma.
Experiment [10] relates to SK-MEL-28 melanoma.
In experiment [11] the test system is SK-MEL-2 melanoma.
The subject of experiment [12] is SN12C renal.
The subject of experiment [13] is UO-31 renal.
The subject of experiment [14] is TK-10 renal.
The subject of experiment [15] is ACHN renal.
Experiment [16] has as its system CAKI-1 renal.
Experiment [17] deals with A498 renal.
In experiment [18] the test system is CCRF-CEM leukemia.
Experiment [19] relates to MOLT-4 leukemia.

Turning to `Cc1ccc(-n2nnc3c(sc4ccccc43)c2=O)cc1`, the growth was 89.3% in experiment [1]; 5.36% (active) in experiment [2]; 31.4% in [3]; 44.2% in experiment [4]; 18% in experiment [5]; 61.7% in experiment [6]. The growth in experiment [7] is 76.9%; in experiment [8], 85.4%; in experiment [9], 39.3%; in [10], 89.9%; in [11] it was 83%; in experiment [12], 76.7%. Further, the growth in experiment [13] is 9.98% (active); in experiment [14], 56.7%; in [15] it was 15.2%; in experiment [16] it was 48.7%; in experiment [17], 102%; in experiment [18], 76.3%. For the same molecule, the growth in experiment [19] is 90.6%.
Consider `O=C(Nc1cccc(Cl)c1)Nc1cc2ncncc2cc1OCc1cccc(F)c1`, for which the growth in experiment [1] was 0.775% (active); in [2] it was 0.74% (active); in experiment [3] it was 21.1%; in [4] it was 22.9%; in experiment [5], 6.99% (active); in [6], 9.57% (active). Besides, the growth in [7] was -88.5% (active); in [8], -18.4% (active); in experiment [9] it was 21.4%; in experiment [10], 20.9%; in [11], -24.3% (active); in experiment [12] it was 21.7%. Besides, the growth in [13] was 9.37% (active); in experiment [14], -3.16% (active); in experiment [15], 3.47% (active); in experiment [16] it was 14.6%; in [17], -9.36% (active); in experiment [18] it was 2.81% (active). In addition, the growth in [19] was 4.84% (active).
On to `Cc1ccc(C)c2c1sc1nc3n[nH]c(N)c3c(=N)n12`, for which the growth in [1] is 102%; in experiment [2] it was 111%; in experiment [3], 88.5%; in [4], 99%; in experiment [5], 100%; in experiment [6], 85.7%. The growth was 99.3% in experiment [7]; 108% in experiment [8]; 96.2% in experiment [9]; 106% in experiment [10]; 96.1% in experiment [11]; 104% in experiment [12]. Further, the growth in [13] was 85.8%; in [14], 116%; in experiment [15], 101%; in [16] it was 90.5%; in experiment [17] it was 103%; in experiment [18], 97.3%. Moreover, the growth in experiment [19] was 96%.
Turning to `Cc1ccc(/C=C2\CN(Cc3cn(CCNc4ccnc5cc(Cl)ccc45)nn3)C/C(=C\c3ccc(C)cc3)C2=O)cc1`, the growth in experiment [1] is -29.4% (active); in experiment [2], -45.1% (active); in [3] it was 18.1%; in experiment [4], -29.8% (active); in experiment [5], -73.7% (active); in [6] it was -32.4% (active). Moreover, the growth in experiment [7] was -90.5% (active); in experiment [8], -58.4% (active); in experiment [9], -82.9% (active); in experiment [10], -83.5% (active); in [11], -27.5% (active); in experiment [12], -63.4% (active). Further, the growth is -78.8% (active) in experiment [13]; 29.9% in experiment [14]; -16.9% (active) in [15]; -13.6% (active) in experiment [16]; -81.1% (active) in experiment [17]; 11.7% in [18]. In addition, in experiment [19], the growth was -10.4% (active).
As for `N#C/C(=C/c1cc([N+](=O)[O-])ccc1Cl)C(N)=O`, the growth was 83.4% in [1]; 80.3% in experiment [2]; 88.9% in experiment [3]; 99.7% in [4]; 93.6% in [5]; 88.7% in experiment [6]. The growth in experiment [7] was 98.8%; in experiment [8], 104%; in experiment [9], 68.8%; in [10] it was 105%; in [11] it was 88.2%; in experiment [12], 98.8%. In addition, the growth in experiment [13] was 72.7%; in experiment [14], 108%; in [15] it was 105%; in experiment [16], 86.9%; in [17], 111%; in experiment [18], 63.1%. In addition, the growth in [19] is 87.1%.
Take `COc1ccc(-c2cc(/C=C3\C(=O)Nc4cc(Cl)ccc43)[nH]n2)cc1`: the growth in experiment [1] is 28.6%; in experiment [2], 1.13% (active); in experiment [3], -27.5% (active); in experiment [4] it was 49%; in experiment [5] it was 40.1%; in [6], 14%. Moreover, the growth in [7] is 25.1%; in [8], 32.4%; in experiment [9] it was 38.2%; in experiment [10], 50.5%; in experiment [11] it was -0.387% (active); in experiment [12], 41.7%. Besides, the growth in experiment [13] is 27.2%; in experiment [14], 58.1%; in experiment [15], 44.9%; in experiment [16], 29.6%; in experiment [17], 58.3%; in experiment [18] it was 18.6%. In addition, in experiment [19], the growth is 21.7%.
On to `CCOC(=O)c1sc(Nc2ncccn2)nc1-c1ccccn1`, for which the growth in experiment [1] is 50.8%; in experiment [2] it was 99.6%; in experiment [3], 108%; in experiment [4] it was 91.5%; in experiment [5], 73.2%; in [6], 86.3%. In addition, the growth in experiment [7] is 83.2%; in experiment [8], 97.6%; in experiment [9], 79.9%; in [10] it was 94.7%; in experiment [11] it was 60.4%; in experiment [12] it was 92%. In addition, the growth in experiment [13] is 62.4%; in [14], 102%; in [15] it was 88.4%; in experiment [16] it was 57.2%; in experiment [17], 90.2%; in [18], 46.2%. In addition, the growth in experiment [19] was 73.1%.
Take `O=C1/C(=C/c2ccc(O)cc2)Oc2ccc(Cl)cc21`: the growth in experiment [1] was 89.1%; in experiment [2], 155%; in [3], 82.8%; in [4], 85.1%; in experiment [5] it was 89.9%; in experiment [6] it was 95.1%. Further, the growth was 74.8% in [7]; 82.5% in experiment [8]; 82.3% in experiment [9]; 142% in [10]; 109% in experiment [11]; 84.6% in experiment [12]. Besides, the growth in experiment [13] is 38.5%; in [14] it was 117%; in experiment [15] it was 95.4%; in experiment [16], 77.1%; in experiment [17] it was 125%; in experiment [18] it was 88.2%. The growth in experiment [19] was 81.1%.
For the molecule `COc1ccc(-c2nnc(COc3ccc(NC(=O)Nc4cccc(C(F)(F)F)c4)cc3F)o2)cc1`, the growth in experiment [1] was 46.1%; in [2] it was 66.8%; in [3], 79.6%; in experiment [4] it was 47.7%; in experiment [5] it was 48.1%; in experiment [6] it was 46.5%. The growth in [7] was 78.8%; in experiment [8], 17.1%; in experiment [9], 8.23% (active); in [10] it was 73.4%; in experiment [11], 36.8%; in [12], 48.7%. The growth in experiment [13] is 57.2%; in experiment [14], 75.3%; in experiment [15] it was 27.3%; in experiment [16], 50.6%; in [17], 27.3%; in experiment [18], 47.7%. Further, the growth in experiment [19] is 33.8%.
